From PubChem BioAssay AID651692 (Broad Institute, 2012)
Measured potencies and affinities stand elsewhere. The source made the active and inactive calls.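 How the source made its calls: active means fitted half-maximal concentration for loss of cell signal no higher than twice the top valid tested concentration; inconclusive means flat curve at 30 to 70% inhibition, or poor fit; inactive means flat within 30%, signal rise, or potency above limit.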

Experiment: cytotoxicity toward MDA-MB-231 breast cancer cells – cell-based, CellTiter-Glo luminescence, cherry-pick, cytotoxicity control for RAD54 inhibitor project, dose response (AID 651692);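 further: more negative values mean stronger loss of viable cell signal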
Details: MDA-MB-231 viability, 24 h; series mostly up to 26 µM
In the case of `COc1ccc(Nc2nc(NCC3CCCO3)c3ccccc3n2)c(OC)c1` (stereo not drawn), the outcome is reported as “inactive”. For `CN1CCN(c2nc(-c3ccncc3)nc3ccccc23)CC1`, the outcome was “inactive”. With `CCn1c(=N)c(C(=O)NCCCOC)cc2c(=O)n3cccc(C)c3nc21` the outcome was “inactive”. With `CCN(CC)CCNc1ccc(CO)c2oc3ccccc3c(=O)c12` the outcome was “inactive”. For `O=c1cc(CSc2n[nH]c(=O)n2C2CC2)c2ccc(O)cc2o1`, the outcome was “inactive”. For `CCN(CC)CCn1c2ccc(Cl)cc2c2nc(C)sc21`, the outcome was “inactive”. In the case of `CCN1CCN(CCCNC(=O)c2cc3c(=O)[nH]c4ccccc4c3s2)CC1`, the outcome is reported as “inactive”. With `Cc1cccn2c(=O)c3cc(C(=O)NCC4CCCO4)c(=N)n(C4CCCCC4)c3nc12` (stereo not drawn) the outcome was “inactive”. In the case of `O=c1c2ccccc2sc2ccc(NCCCN3CCOCC3)cc12`, the outcome is reported as “inactive”. With `Cn1c(C(=O)NCCCN2CCOCC2)cc2c(=O)n(C)c3ccccc3c21` the outcome was “inactive”. In the case of `COc1cc2nc(N3CCNCC3)nc(N)c2cc1OC`, the outcome is reported as “inactive”. For `COc1ccc(-c2nc(C(=O)NCCCN3CCOCC3)cc3c2[nH]c2ccccc23)cc1OC`, the outcome was “inactive”. In the case of `COc1cc2sc3cc(NCC[C@@H]4CCCN4C)ccc3c(=O)c2cc1OC`, the outcome is reported as “inactive”. With `CCN1CCN(c2cc(C)c3cc(NC(=S)N4CCC5(CC4)OCCO5)ccc3n2)CC1` the outcome was “inactive”. With `COc1ccc(C(=O)Nc2cc(C)c(NC(=O)c3ccccc3OC)cn2)cc1` the outcome was “inactive”. For `CCOC(=O)c1cnc2c(C)cc(Cl)cc2c1NCCCN1CCOCC1`, the outcome was “inactive”. With `CC(=O)Nc1ccc2cc3ccc(NC(C)=O)cc3nc2c1` the outcome was “inactive”. In the case of `COc1ccc(-c2nn(C)c3sc(C(=O)NCCN(C)C)cc23)cc1OC`, the outcome is reported as “inactive”.
